Experimental data published in PubChem BioAssay.
Several values for one entry are separate records, joined by “and”; a condition that tells them apart may be missing. Identical values can stand only once. Activity calls are given as the source filed them.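 The calls were made as follows, unless noted: active = compounds whose cell count with miR-34 switched on is under 0.7 times the count with it off; inactive = the rest.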

What was measured:
[1] = hESC survival regulators, cell-based (AID 493140; call rule not given here;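 also: cells exposed to compounds for four days before counting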); conditions: human embryonic stem cell survival screen; stronger effect = higher value
[2] = liver-stage malaria parasite growth inhibition, primary screen, cell-based, HepG2, luciferase luminescence, HepG2 viability (AID 624349; in the data active = parasite load remaining mostly below about 12%, no sharp cut-off; inactive = mostly above about 10%;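 also: 100% = mean of DMSO negative control wells on the same plate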); conditions: P. berghei liver stage in HepG2, luciferase luminescence, concentration not given here; parasite load remaining: stronger effect = lower value; viability: measured here: HepG2 viability without parasites
[3] = stimulators of nuclear beta-catenin in C2C12, primary screen, imaging, WNT3A-conditioned medium, mouse C2C12, NPC library (AID 1117326; in the data active = nuclear beta-catenin stimulation mostly above about 4.2%, no sharp cut-off; inactive = mostly below about 10%); conditions: stronger effect = higher value
[4] = stimulators of insulin release from INS-1E, primary screen, cell-based, 5 mM glucose, NPC library (AID 1117329;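 active = compound raises insulin release from rat beta cells at 5 mM glucose, no numeric limit stated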); conditions: rat INS-1E insulin secretion, at 10 µM, stronger effect = higher value
[5] = growth inhibition of GSK3B-pretreated HCT116 cells – cell-based, CellTiter-Glo, 0.2 to 20 µM (AID 1117336;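 active = compounds lowering colon cancer cell viability after pretreatment blocking the GSK3B kinase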); conditions: HCT116 viability after GSK3B inhibitor, at 20 µM, stronger effect = higher value
[6] = inhibition of endothelial tube formation, primary screen, imaging, VEGF stimulated, CD31 staining, tube area, NPC library (AID 1117340;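 active = compound that reduces growth-factor-driven endothelial tube area in a mixed cell culture, no cutoff stated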); conditions: VEGF-stimulated ADSC/ECFC co-culture, at 10 µM, stronger effect = higher value
[7] = glucagon-like peptide 1 release enhancers, primary assay, NCI-H716 cell line, NPC library (AID 1117341;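 active = compound raises GLP1 secretion from the human gut endocrine cells, with no numeric limit stated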); conditions: NCI-H716 cells, at 10 µM, stronger effect = higher value
[8] = HCT116 colon cancer cell growth inhibition, primary screen, CellTiter-Glo luminescence, NPC library (AID 1117342;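 active = compounds that lower survival of HCT116 colon cancer cells in the luminescence readout, no numeric limit stated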); conditions: at 20 µM (top of the series)
[9] = CellTiter-Glo luminescent readout of SW480 viability loss, NPC library primary (AID 1117343;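 active = compounds that lower viability of the colon cancer cells in the luminescence readout, with no numeric limit stated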); conditions: CellTiter-Glo luminescence; at 20 µM (top of the series)
[10] = decreased DLD-1 cellular survival, CellTiter-Glo luminescent readout, NPC compound collection, primary HTS (AID 1117346;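 active = compounds that lower survival of DLD-1 colon cancer cells in the luminescence readout, no cutoff given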); conditions: DLD-1 viability, CellTiter-Glo luminescence; at 20 µM (top of the series)
[11] = differential killing of epithelial or mesenchymal cells, primary screen, imaging, PC-3E GFP, TEM4-18 mCherry, co-culture (AID 1345086;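 active = compounds killing one labelled cell type while sparing the other, by normalised counts and ratio limits, not self-fluorescent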;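 as to all read-outs here: cells exposed to compound for 72 h before imaging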;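 as to red/green cell ratio (normalised): normalised mesenchymal count divided by normalised epithelial count so high means epithelial killing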); conditions: imaging cell counts, at 1 µM; for red/green cell ratio (normalised): actives lie on both sides
[12] = sensitizers of A549 cells to miR-34 induction, primary screen, imaging, A549 dox-inducible miR-34, nuclei and caspase counts (AID 1347080); conditions: A549 miR-34 inducible, Hoechst nuclei count, 48 h
[13] = survival rescue of mitochondrial mutant cells in low glucose, primary screen, MELAS cybrids, Rieske KO mouse fibroblasts, CellTiter-Glo (AID 1508586;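 active = mean z-score across replicates of 1.96 or higher in either the MELAS or the Rieske mutant cell line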;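 also: z relative to plate mean and SD of compound and empty wells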)
[14] = biological target: NAD(+) hydrolase SARM1 (Homo sapiens) (UniProt Q6SZW1); test: SARM1 TIR NADase inhibitors, cell lysate, NAD-Glo luminescence (AID 1508614;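 active = compound whose remaining NAD level is above about 45 nM, limit read from the data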;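 also: higher remaining NAD means stronger inhibition of SARM1 NADase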); conditions: SAM-TIR HEK293T lysate NADase, at 1 µM, stronger effect = higher value
NAD(+) hydrolase SARM1 (Homo sapiens), sequence (Q6SZW1 whole entry, looked up): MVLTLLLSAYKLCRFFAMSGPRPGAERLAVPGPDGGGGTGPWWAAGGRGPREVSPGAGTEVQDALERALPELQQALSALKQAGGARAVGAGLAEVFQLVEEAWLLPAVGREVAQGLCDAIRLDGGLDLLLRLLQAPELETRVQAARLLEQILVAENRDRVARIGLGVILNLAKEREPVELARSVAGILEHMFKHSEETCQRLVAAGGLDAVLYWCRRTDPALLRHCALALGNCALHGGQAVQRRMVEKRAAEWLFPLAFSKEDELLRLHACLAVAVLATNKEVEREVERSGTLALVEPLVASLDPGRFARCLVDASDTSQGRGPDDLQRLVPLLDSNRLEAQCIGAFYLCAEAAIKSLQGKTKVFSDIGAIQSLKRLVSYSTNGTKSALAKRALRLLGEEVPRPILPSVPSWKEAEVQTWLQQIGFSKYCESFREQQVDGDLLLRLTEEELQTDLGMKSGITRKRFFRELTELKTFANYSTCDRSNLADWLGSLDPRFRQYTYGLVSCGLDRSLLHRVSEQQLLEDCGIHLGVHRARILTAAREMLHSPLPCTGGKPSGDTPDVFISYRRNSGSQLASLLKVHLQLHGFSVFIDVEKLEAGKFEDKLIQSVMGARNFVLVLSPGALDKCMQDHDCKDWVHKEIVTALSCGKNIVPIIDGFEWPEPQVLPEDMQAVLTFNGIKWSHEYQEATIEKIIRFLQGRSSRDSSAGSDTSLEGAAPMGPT

[15] = tested on: Aerobactin synthetase IucA (Klebsiella pneumoniae, hypervirulent); test: IucA enzyme inhibition, biochemical, LOPAC library, absorbance readout (AID 1346212; call rule not given here;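 also: 100% = no compound wells and 0% = no enzyme wells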); conditions: IucA enzyme assay, absorbance (OD) readout; stronger effect = lower value;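 tested at 8 µM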
[16] = biological target: Mitogen-activated protein kinase 7 (Homo sapiens) (UniProt Q13164); test: ERK5 transactivation activators in reporter cells, primary screen, cell-based, HTS (AID 1508626;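 active = luciferase signal above three times the same-plate solvent-only control wells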;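 also: luciferase driven by Gal4-ERK5 fusion binding five Gal4 sites before minimal TATA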); conditions: HeLa Gal4-ERK5 transactivation, 18 h, at 5 µM, stronger effect = higher value
Mitogen-activated protein kinase 7 (Homo sapiens), sequence (Q13164 whole entry, looked up, the tested form may be a part): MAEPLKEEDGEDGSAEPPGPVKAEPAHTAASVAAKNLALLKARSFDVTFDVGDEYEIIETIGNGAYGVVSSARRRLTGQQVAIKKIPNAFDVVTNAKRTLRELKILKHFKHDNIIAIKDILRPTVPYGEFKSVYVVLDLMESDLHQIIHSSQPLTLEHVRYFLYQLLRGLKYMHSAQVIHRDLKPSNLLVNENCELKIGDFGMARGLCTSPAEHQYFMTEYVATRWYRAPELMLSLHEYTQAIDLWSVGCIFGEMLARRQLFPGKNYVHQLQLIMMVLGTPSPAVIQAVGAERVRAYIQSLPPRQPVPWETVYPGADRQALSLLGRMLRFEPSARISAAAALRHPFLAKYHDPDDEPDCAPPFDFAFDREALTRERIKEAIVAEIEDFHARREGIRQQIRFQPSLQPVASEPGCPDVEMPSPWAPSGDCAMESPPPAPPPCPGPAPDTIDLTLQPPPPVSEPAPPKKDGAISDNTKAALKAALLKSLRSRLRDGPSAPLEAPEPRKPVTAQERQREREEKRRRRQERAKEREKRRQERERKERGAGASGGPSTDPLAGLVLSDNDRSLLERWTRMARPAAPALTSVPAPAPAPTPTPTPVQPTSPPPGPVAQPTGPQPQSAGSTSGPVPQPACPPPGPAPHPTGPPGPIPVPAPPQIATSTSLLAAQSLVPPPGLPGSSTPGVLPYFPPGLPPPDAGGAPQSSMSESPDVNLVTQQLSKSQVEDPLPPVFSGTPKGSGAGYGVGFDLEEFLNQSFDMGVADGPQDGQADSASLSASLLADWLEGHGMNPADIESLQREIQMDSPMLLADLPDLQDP

[17] = viability rescue of complex I mutant cybrids, primary screen, cell-based, galactose medium, ATP luminescence (AID 1645843;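 active = z-score of at least 1.8 in each of two replicates, scored against plate mean and spread of sample wells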;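 also: positive z means more ATP and so rescue of galactose-driven cybrid death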); conditions: complex I mutant cybrid cells, 72 h, stronger effect = higher value
[18] = measured here: epithelial PC-3E GFP cell survival
[19] = measured here: mesenchymal TEM4-18 mCherry cell survival
[20] = measured here: relative caspase fold change +Dox/-Dox
[21] = measured here: total cells with miR-34 induction, stronger effect = lower value
[22] = measured here: total cells without miR-34 induction
[23] = MELAS cybrid survival, CellTiter-Glo 48 h, stronger effect = higher value
[24] = Rieske KO mouse fibroblast survival, CellTiter-Glo 72 h

With COc1ccc(CN2CCNCC2)c(OC)c1OC the survival [1] was 5.83 (inactive), the parasite load remaining [2] was 122% (inactive) and 71.5% (inactive) and the viability [2] was 118% and 81.2%. For the same compound, the nuclear beta-catenin stimulation ([3]; at 10 µM) was 0.8% (inactive), the nuclear beta-catenin stimulation ([3]; stimulation, at 2 µM) was 1.1% and the insulin secretion stimulation [4] was -0.9% (inactive). For the same compound, the viability decrease [5] was 14.1% (inactive), the tube area decrease [6] was 8.8% (inactive) and the GLP1 secretion stimulation [7] was 0% (inactive). For the same compound, the inhibition of viability [8] was 19.3% (inactive), the viability decrease (inhibition) [9] was -6.6% (inactive) and the viability decrease (inhibition) [10] was 1.5% (inactive). For the same compound, the red/green cell ratio (normalised) [11] was 0.94 (inactive), the normalised cell number [11, 18] was 1.11 and the normalised cell number [11, 19] was 1.05. The fold change ([12]; stronger effect = lower value) was 0.892 (inactive), the fold change [12, 20] was 1.29 and the cell count [12, 21] was 9020. For the same compound, the cell count [12, 22] was 10100, the z-score [13, 23] was 0.315 (inactive) and the z-score [13, 24] was 0.274. The remaining NAD [14] was 10 nM (inactive).

In the case of CCCCC/C=C\C/C=C\C/C=C\C/C=C\CCCC(=O)NCC(=O)O, the survival [1] was 96.8 (inactive), the nuclear beta-catenin stimulation ([3]; at 10 µM) was 0.8% (inactive) and the nuclear beta-catenin stimulation ([3]; stimulation, at 2 µM) was 0.6%. The insulin secretion stimulation [4] was 2.2% (inactive), the viability decrease [5] was 104% (active) and the tube area decrease [6] was -12.4% (inactive). For the same compound, the GLP1 secretion stimulation [7] was 5% (inactive), the inhibition of viability [8] was 103% (active) and the viability decrease (inhibition) [9] was 145% (active). For the same compound, the viability decrease (inhibition) [10] was 105% (active), the remaining activity [15] was 101% (inactive) and the fold change ([12]; stronger effect = lower value) was 0.935 (inactive) and 1.01 (inactive). For the same compound, the fold change [12, 20] was 1.02, the cell count [12, 21] was 5930 and 5790 and the cell count [12, 22] was 6340 and 5700.

For C[N+]1(C)[C@@H]2CC[C@H]1CC(OC(=O)C(CO)c1ccccc1)C2 (stereo partly drawn), the nuclear beta-catenin stimulation ([3]; at 10 µM) was 0.5% (inactive), the nuclear beta-catenin stimulation ([3]; stimulation, at 2 µM) was -0.7% and the insulin secretion stimulation [4] was 3.3% (inactive). The viability decrease [5] was -5.8% (inactive), the tube area decrease [6] was -7.8% (inactive) and the GLP1 secretion stimulation [7] was 2.8% (inactive). The inhibition of viability [8] was 12.1% (inactive), the viability decrease (inhibition) [9] was -13.2% (inactive) and the viability decrease (inhibition) [10] was 13.1% (inactive). For the same compound, the remaining activity [15] was 93.2% (inactive), the remaining NAD [14] was 10 nM (inactive) and the luciferase signal [16] was 60 AU (inactive).

For N#CC(C#N)=Cc1ccc(O)c(O)c1, the survival [1] was 57.1 (inactive), the nuclear beta-catenin stimulation ([3]; at 10 µM) was 3.9% (inactive) and the nuclear beta-catenin stimulation ([3]; stimulation, at 2 µM) was 3.3%. The insulin secretion stimulation [4] was 0.65% (inactive), the viability decrease [5] was 86.7% (active) and the tube area decrease [6] was 17.4% (inactive). For the same compound, the GLP1 secretion stimulation [7] was -2.9% (inactive), the inhibition of viability [8] was 55.1% (active) and the viability decrease (inhibition) [9] was 62.8% (active). The viability decrease (inhibition) [10] was 48.5% (inactive), the remaining activity [15] was 120% (inactive) and the fold change ([12]; stronger effect = lower value) was 1.02 (inactive) and 0.942 (inactive) and 0.96 (inactive). The fold change [12, 20] was 1.77 and 0.329 and 1.5, the cell count [12, 21] was 8900 and 8210 and 9690 and the cell count [12, 22] was 8760 and 8720 and 10100. For the same compound, the z-score [13, 23] was -0.508 (inactive), the z-score [13, 24] was -0.257 and the z-score [17] was -0.735 (inactive) and -0.66 (inactive).

For CC(C)NCC(O)c1ccc(N)c(C#N)c1 (stereo not drawn), the parasite load remaining [2] was 53.9% (inactive), the viability [2] was 161% and the nuclear beta-catenin stimulation ([3]; at 10 µM) was -0.6% (inactive). For the same compound, the nuclear beta-catenin stimulation ([3]; stimulation, at 2 µM) was -0.3%, the insulin secretion stimulation [4] was 2.6% (inactive) and the viability decrease [5] was 25.9% (inactive). The tube area decrease [6] was -6.6% (inactive), the GLP1 secretion stimulation [7] was 8.5% (inactive) and the inhibition of viability [8] was 12.2% (inactive). For the same compound, the viability decrease (inhibition) [9] was 40% (inactive), the viability decrease (inhibition) [10] was 9.6% (inactive) and the fold change ([12]; stronger effect = lower value) was 0.911 (inactive) and 0.954 (inactive) and 0.854 (inactive). The fold change [12, 20] was 1.24 and 1.48 and 1.65, the cell count [12, 21] was 6050 and 9400 and 9430 and the cell count [12, 22] was 6640 and 9850 and 11000. The z-score [13, 23] was 0.636 (inactive), the z-score [13, 24] was 1.18 and the z-score [17] was 0.17 (inactive) and 0.505 (inactive).

For Clc1cccc(SC2CCNCC2)n1, the nuclear beta-catenin stimulation ([3]; at 10 µM) was 1% (inactive), the nuclear beta-catenin stimulation ([3]; stimulation, at 2 µM) was 2% and the insulin secretion stimulation [4] was 4.8% (inactive). For the same compound, the viability decrease [5] was -32% (inactive), the tube area decrease [6] was 5.5% (inactive) and the GLP1 secretion stimulation [7] was 0.9% (inactive). For the same compound, the inhibition of viability [8] was 11.5% (inactive), the viability decrease (inhibition) [9] was 17.2% (inactive) and the viability decrease (inhibition) [10] was -11.3% (inactive). For the same compound, the fold change ([12]; stronger effect = lower value, cell number ratio, induced over uninduced) was 1.01 (inactive), the fold change [12, 20] was 0.88 and the cell count [12, 21] was 8450. The cell count [12, 22] was 8400 and the z-score [17] was -0.34 (inactive).

In the case of C[C@]12CC[C@H](O)CC1=CC[C@@H]1[C@@H]2CC[C@]2(C)C(=O)CC[C@@H]12, the parasite load remaining [2] was 67.8% (inactive) and 14.9% (inactive), the viability [2] was 72.6% and 126% and the nuclear beta-catenin stimulation ([3]; at 10 µM) was 3.7% (inactive). The nuclear beta-catenin stimulation ([3]; stimulation, at 2 µM) was 1.2%, the insulin secretion stimulation [4] was -3% (inactive) and the viability decrease [5] was 3.8% (inactive). The tube area decrease [6] was 8% (inactive), the GLP1 secretion stimulation [7] was 1.9% (inactive) and the inhibition of viability [8] was -21.8% (inactive). For the same compound, the viability decrease (inhibition) [9] was 113% (active), the viability decrease (inhibition) [10] was 8.95% (inactive) and the fold change ([12]; stronger effect = lower value) was 0.917 (inactive). For the same compound, the fold change [12, 20] was 1.38, the cell count [12, 21] was 8820 and the cell count [12, 22] was 9620. For the same compound, the z-score [13, 23] was 0.542 (inactive), the z-score [13, 24] was -0.656 and the remaining NAD [14] was 10 nM (inactive). The luciferase signal [16] was 48 AU (inactive) and the z-score [17] was -0.16 (inactive).

In the case of Nc1nc(N)nc(NC2CC2)n1, the nuclear beta-catenin stimulation ([3]; at 10 µM) was 0.9% (inactive), the nuclear beta-catenin stimulation ([3]; stimulation, at 2 µM) was 2.8% and the insulin secretion stimulation [4] was -1.3% (inactive). For the same compound, the viability decrease [5] was -16.8% (inactive), the tube area decrease [6] was 5.4% (inactive) and the GLP1 secretion stimulation [7] was 2.4% (inactive). The inhibition of viability [8] was 2.07% (inactive), the viability decrease (inhibition) [9] was -5.7% (inactive) and the viability decrease (inhibition) [10] was -8.2% (inactive). For the same compound, the red/green cell ratio (normalised) [11] was 0.97 (inactive), the normalised cell number [11, 18] was 1 and the normalised cell number [11, 19] was 0.96. For the same compound, the fold change ([12]; stronger effect = lower value) was 0.94 (inactive) and 0.918 (inactive), the fold change [12, 20] was 0.828 and 0.774 and the cell count [12, 21] was 8490 and 8320. The cell count [12, 22] was 9030 and 9070, the z-score [13, 23] was -0.201 (inactive) and the z-score [13, 24] was -0.194. For the same compound, the remaining NAD [14] was 10 nM (inactive).
